# From ChEMBL document CHEMBL4513216, “Probing the Open Global Health Chemical Diversity Library for Multistage-Active Starting Points for Next-Generation Antimalarials” (ACS Infect Dis, 2020)
# About 8,600 (12%) of roughly 69,000 compounds showed an effect of 50% or more. The sample holds strong results, similar compounds and a random draw of the others, so the mix is not that of the screen.
# Tested on: Plasmodium berghei
# Test: Screen against P. berghei liver stage (PbLuc), transformed with Luciferase, at 10uM
# Assay type: functional, HepG2
# Details: tested at 10 uM
row,SMILES,INHIBITION
1,COCCN1CCC(CN(Cc2ccncc2)C2CCCCC2)CC1,-32.1%
2,Cc1nc(N(C)C)nc(NCCc2c[nH]cn2)c1C,-38%
3,CC(=O)N1CCCC2(C1)CN(C(=O)C1CCCCC1)CCO2 (configuration not stated),9.97%
4,c1ccc(-c2cc(CNCCCC3CCOC3)c3nnnn3c2)cc1 (configuration not stated),74.9%
5,OC1CCN(c2ccnc(NCCN3CCc4ccccc4C3)n2)C1 (configuration not stated),8.38%
6,O=c1cc(Cn2ccnc2)nc2n1CCCN(Cc1ccco1)C2,8.85%
7,CC(C)c1nc(CN(C)C(=O)CCc2ccc3c(c2)OCO3)cs1,19.4%
8,CN(C)C(=O)C1CN(Cc2ccccc2)CCN(S(C)(=O)=O)C1 (configuration not stated),32.4%
9,COC(=O)C(C)(C)NC(=O)C1CC(=O)N(C)C1 (configuration not stated),35.1%
10,O=C(c1cncnc1)N1Cc2ccccc2OC2(CCOCC2)C1,-33.4%
11,O=C(Cc1cccs1)N1CCCCC1c1ccn2ccnc2n1 (configuration not stated),26.3%
12,NC(=O)C1CCN(C(=O)CCn2ccc3ccc(F)cc32)CC1,33%
13,CN1CCN(c2cc(NC(=O)Cn3ccc4ccccc43)ncn2)CC1,60.1%
14,O=S1(=O)NC(=CSCc2ccccc2)Nc2ccccc21,38%
15,CC1=C(c2ccc(C(C)C)cc2)S(=O)(=O)N=C1N1CCc2ccccc21,49%
16,CNC(=O)[C@@]12CCO[C@@H]1CCN(Cc1ccc3c(c1)OCO3)C2,3.69%
17,Cc1cc(CN2CC[C@H]3C[C@H](c4nccs4)O[C@@H]3C2)no1,25%
18,CCn1cc(C(=O)N2CCCC(c3nccs3)C2)cn1 (configuration not stated),56%
19,Cc1cc(C)cc(-n2ncc3c2CCCC3N)c1 (configuration not stated),37.9%
20,COc1ccc(Cl)cc1CNC(=O)CN1CCC2(CCOC2)C1 (configuration not stated),39.6%
21,Cc1cccc(CN2CC[C@H]3C[C@@H](C)O[C@@H]3C2)n1,76.5%
22,O=C(NCCO)NCC(c1ccccc1)N1CCc2sccc2C1 (configuration not stated),5.91%

row,SMILES,INHIBITION
1,Cc1nc(C)n(C2CCCN(C(=O)c3ccn(C(C)C)n3)C2)n1 (configuration not stated),-2.53%
2,CN(C)C(=O)C1CN(Cc2ccsc2)CCN(S(C)(=O)=O)C1 (configuration not stated),20.8%
3,O=C(CCc1nnc(-c2ccccc2)o1)N1CCN(CC2CC2)CC1,-17%
4,CN1CCCCC1CCC(=O)NCCCn1nccc1C1CC1 (configuration not stated),47.7%
5,CCOC(=O)COC1CCN(C(C)=O)CC(=O)N(C)c2ccccc21 (configuration not stated),22.2%
6,CCC(C)Oc1cc(C(=O)Nc2nnc(C(C)C)[nH]2)ccn1 (configuration not stated),42.6%
7,Cn1cc(CN2C[C@H]3CCC[C@@]3(COc3ccccn3)C2)cn1,67.5%
8,Cc1cccc(CN2CC[C@@H]3[C@@H]2CCN3C(=O)Cc2cccs2)n1,42.1%
9,CNc1cc(N2CCCC2CNCc2cscn2)ncn1 (configuration not stated),-2.35%
10,COc1ccc(F)cc1C(=O)N1CCCC(CNS(C)(=O)=O)C1 (configuration not stated),-38.7%
11,CCN1C(=O)C(c2ccccc2)CC12CCN(Cc1cccnc1)CC2 (configuration not stated),-4.82%
12,COCc1cn(C2CCN(Cc3ccc(Cl)s3)CC2)nn1,5.23%
13,Cc1cc(=O)[nH]c(=O)n1COCCOCc1ccccc1,8.41%
14,COc1cn(CC(N)=O)c(CSc2nccc(C)n2)cc1=O,64.3%
15,Cn1cnc(S(=O)(=O)N2C[C@H]3CN(Cc4ccccn4)C[C@H]3C2)c1,76.4%
16,Cc1noc(C)c1CN1CC[C@H]2C[C@H](c3ccncn3)O[C@@H]2C1,34.6%
17,CCOC1COC2(CCN(c3cccc(C)n3)CC2)C1 (configuration not stated),16.6%
18,CC(NC(=O)c1cccs1)C(=O)NCc1cccnc1N1CCCCC1 (configuration not stated),2.26%
19,Cc1ccnn1CC(=O)N(C)Cc1ccc(-n2cccn2)cc1,21.8%
20,c1cncc(OCC2CN(Cc3nccs3)Cc3nccn3C2)c1 (configuration not stated),8.52%
21,Cc1nc(-c2cccc(C(=O)O)c2)c[nH]1,-34.8%
22,O=C(CN1CC(c2nc(-c3cccs3)no2)C1)NCC1CCCO1 (configuration not stated),32.1%

row,SMILES,INHIBITION
1,Cc1ccc(-c2ccnc(N3CCC4(CC3)CNC(=O)O4)n2)c(C)n1,30.9%
2,N#Cc1cccc(CN2CCC3(CC2)CC(c2ccncc2)C(=O)N3)c1 (configuration not stated),-1.26%
3,COCC(=O)N1CCC(c2ccc(OC)cc2)C1 (configuration not stated),23.6%
4,CC(=O)Nc1cccc(-c2ccccc2CCN)c1,71.3%
5,CCSCCN1CCCN(S(C)(=O)=O)CC1,37.7%
6,COc1cc(N2CC3(CCN(S(C)(=O)=O)C3)C2)ncn1,-21.7%
7,O=C(Nc1cccc(F)c1)NC1CCN(Cc2ccncc2)CC1,45.4%
8,Cc1ccc(CN2CCC3(C2)C(=O)N(CC(C)C)c2ccccc23)s1 (configuration not stated),65.1%
9,O=C(CN1C=Nc2ccccc2S1(=O)=O)NCc1ccccc1,7.27%
10,COc1cccc(-c2noc(-c3ccc(NCCCN)nc3)n2)c1OC,46.7%
11,Cc1cc(C2CCCN(CCS(=O)(=O)c3ccccc3)C2)n[nH]1 (configuration not stated),-9.76%
12,CCc1nnc2n1CCN(C(=O)c1cnc(-c3cccs3)s1)C2,19.3%
13,Cc1csc(CCCNC(C)CC(=O)Nc2ccc(F)cc2)n1 (configuration not stated),40%
14,Cn1cc(CCNC(=O)NC2CCN(Cc3ccccn3)CC2)cn1,16.8%
15,Cc1ccc(-c2ncc(C(=O)N3CCCN4CCC[C@H]4C3)c(O)n2)cc1,15.2%
16,CC(C)(C)C(=O)N1CCC(n2nc(-c3ccco3)ccc2=O)CC1,-4.51%
17,Cc1ccccc1CN1CC[C@H]2C[C@H](C(=O)N(C)C)O[C@H]2C1,19.5%
18,Cc1ccc(C(=O)N(C)Cc2ccc(Br)s2)c(=O)[nH]1,37.4%
19,Cc1cs/c(=N\C(=O)Cn2nc(N3CCC(C)CC3)ccc2=O)[nH]1,-6.73%
20,Cn1ncc2c1C(COCC1CC1)CN(S(C)(=O)=O)C2 (configuration not stated),33.4%
21,CCS(=O)(=O)N1CCC[C@]2(C(=O)N(C)C)CN(c3ccccn3)C[C@@H]2C1,4.92%
22,COc1ccc(CN2CC[C@@]3(C2)[C@H](O)CN(C)S3(=O)=O)cc1F,20.7%

row,SMILES,INHIBITION
1,N#Cc1cccc(C(=O)N2CC[C@H]3[C@H]2CCN3CC2CC2)c1,12.4%
2,Cc1cc(N2CCN(Cc3ccc(-c4cc[nH]n4)o3)CC2)cc(C)n1,52.4%
3,CC(C)SCc1cccc(NC(=O)NCCc2nnc[nH]2)c1,56.3%
4,Cn1c(CN2CCOCC2)cc(=O)c(O)c1CN1CCOCC1,5.58%
5,CC(Nc1ccc(F)cc1)c1nnnn1-c1ccccc1 (configuration not stated),81.7%
6,Cc1nc(N)sc1C(=O)N1Cc2ccccc2OC2(CCOCC2)C1,61.7%
7,O[C@H]1[C@H](n2cc(-c3ccccn3)nn2)c2ccccc2C12CCNCC2,-110%
8,O=C(Cn1cc(-c2ccccc2)ncc1=O)Nc1ncc[nH]1,81%
9,Cc1nccn1CCC(=O)N1CCC2(CCC(=O)N(CC3CC3)C2)CC1,42.5%
10,Cc1cccc(S(=O)(=O)N2CC[C@H]3CO[C@H](CN(C)C)[C@H]3C2)c1,-1.55%
11,Cc1cnc(N2CCC3(CCN(Cc4csc(C)n4)C3=O)C2)nc1 (configuration not stated),34%
12,Cn1cnnc1CCNC(=O)c1cnn(Cc2ccccc2)c1,10.7%
13,Cc1ccc(CC(=O)N2CCCC2Cn2nc(C)cc2C)cn1 (configuration not stated),33.7%
14,c1ccc(Cc2nnc(CN3CCCC3Cn3cccn3)o2)cc1 (configuration not stated),24%
15,COCCO[C@H]1CCN(Cc2cccs2)[C@H]1Cc1cccnc1,32.7%
16,CC1CCN(c2nc3cn(C4CCS(=O)(=O)C4)c(=O)c-3c[nH]2)CC1 (configuration not stated),-16.3%
17,CN(Cc1c(F)cccc1Cl)C(=O)CN(C)C1CCc2ccccc21 (configuration not stated),85.1%
18,Cc1cc(C)n(C2CCCN(C(=O)c3cccc4c3OCO4)C2)n1 (configuration not stated),23.7%
19,Cc1nc2cc(=O)[nH]n2c(C)c1CC(=O)Nc1cnn(C(C)(C)C)c1,49.6%
20,CCOC(=O)Cn1cnc2nc3n(c2c1=O)CCC3,81.2%
21,Cc1ccc(C)c(NC(=O)Cn2nc(C)c(C#N)c2N)c1,14.6%
22,CCOc1ccc(CNC(=O)N(C)Cc2ncnn2C)cc1C,49%

row,SMILES,INHIBITION
1,Cc1nn(C)cc1NC(=O)CN1CCC(Oc2cnccn2)CC1,-2.09%
2,NC(=O)C1CCN(Cc2ccc(S(=O)(=O)N3CCCC3)o2)CC1,16.5%
3,CC(CC(=O)Nc1ncn(CC(=O)N2CCCCCC2)n1)C1CC1 (configuration not stated),-28.8%
4,COCC1CCCN(C(=O)c2ccc(NC(=O)CC(C)C)c(C)c2)C1 (configuration not stated),4.97%
5,CC(=O)N1CCc2ccc(S(=O)(=O)N3CCCCC3C)cc21 (configuration not stated),-0.178%
6,CCOCCC(=O)N1CCCC(CO)(CC2CC2)C1 (configuration not stated),33%
7,COc1nc2ccn(CCc3cnccn3)c(=O)c2cc1C#N,72.6%
8,CCn1nccc1CNc1[nH]cnc2nc(C)nc1-2,26.4%
9,CN(C)CC1(O)CCCN(C(=O)CCn2cc(Cl)cn2)C1 (configuration not stated),-47%
10,CCn1cc(C(=O)NCc2csc(C3CC3)n2)c(C)n1,67%
11,OCCN1CCN(Cc2coc(-c3cccc(Cl)c3)n2)CC1,33.3%
12,COc1ccc(C(=O)CNC(=O)c2nc(Cl)sc2C(C)C)cc1,-44.2%
13,CC(C(=O)NN1CCOCC1)n1nc(C(F)(F)F)c(Cl)c1C1CC1 (configuration not stated),74.1%
14,CCOc1cccc(CCNC(=O)Cc2ccn[nH]2)n1,61.8%
15,CCCN(Cc1nccn1C)C(=O)c1cc(C)nc(C)n1,42.1%
16,Cc1nc(C)n(C2CCCN(C(=O)c3ccc(O)nc3)C2)n1 (configuration not stated),16.1%
17,CCn1nc(C)c2c1cnn2CCNS(=O)(=O)CC,30%
18,COCCN1C[C@@H]2[C@@H](OC)CCN(Cc3cccs3)[C@@H]2C1,16.8%
19,Cc1cccc(C(=O)NCc2ccccc2)n1,21%
